Reference: PubChem BioAssay (NCI)
Where “and” joins values, the source holds several entries; their conditions need not be identical. Equal entries are not always repeated. About 83,000 compounds went through this panel and 20% of them were active in at least one assay; those are over-represented in the sample as a whole.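 Method: cells in 96-well plates; compound added at one concentration; 48 h incubation; percent growth measured; values under 10 scored active.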 Unmarked numbers belong to inactive results. Calls of active or inactive are those of the source.

The molecules below were run on HL-60(TB) leukemia (assay: NCI-60 one-dose screen, 48 h (100 = growth as untreated, 0 = no growth, -100 = all killed)). Conditions: 10 µM unless noted.

SMILES | growth
O=C(NCc1cccnc1)c1ccc([N+](=O)[O-])o1 | 9.68% (active)
CCCC(C)OCC(=O)O (stereo unspecified) | 88.8%
C#CCC(C(=O)OCC)C(=O)OCC | 101%
Cn1ncc2c(Nc3ccc(O)cc3)nc(Cl)nc21 | 95.1%
CCOC(=O)Cn1c(O)c(N=Nc2ccc(S(N)(=O)=O)cc2)c2cc(Br)ccc21 | 96.2%
Cc1ccc2c(c1)Sc1c(ccc3ccccc13)N2 | 44.9%
Cc1ccc(-c2nc(N3CCNCC3)c3oc(-c4ccccc4)nc3n2)cc1 | -66.6% (active)
O=C(Cc1ccccc1)Nc1nc(O)c(/C=C2\C(=O)C=Cc3ccccc32)s1 | 103%
COc1ccc(-c2ncnc3c2ncn3C/C=C/CCl)cc1 | 65% and 79.4%
C/C(=N\O)c1ccc(NC(=O)CSc2nnc(-c3ccccc3)n2-c2ccccc2)cc1 | 90.4%
COc1cc(-c2nc3ccccc3[nH]2)ccc1OCc1nnc(-c2ccc(CC(C)C)cc2)o1 | 98.5%
C=C1[C@@H](O)C[C@H]2C(C)(C)C[C@H](Cl)C[C@]2(C)[C@H]1C[C@H](O)[C@H]1CC(=O)NC1=O | -26% (active)
CNc1ccc2nc3ccc(=[N+](C)C)cc-3sc2c1 | -22.9% (active) and 5.72% (active)
Cn1cnc([N+](=O)[O-])c1S(=O)(=O)Oc1cccc2ccccc12 | 4.37% (active)
N#Cc1c(-c2ccc(Cl)cc2)nc(SCC(=O)NC2=NN=C(c3ccccc3)CS2)[nH]c1=O | 4.11% (active)
COc1cc(/C=C/c2cc(/C=C/c3ccc(O)c(OC)c3)n(-c3c(Cl)cccc3Cl)c(=O)n2)ccc1O | 13.5%

SMILES | growth
Oc1ccc(/C=N/Nc2nnc(N/N=C/c3ccc(O)cc3O)c3ccccc23)c(O)c1 | -62.2% (active)
CC1CN(c2oc(-c3ccccc3)nc2C#N)CC(C)O1 (stereo unspecified) | 101%
O=C(Nc1nc2ccc(C(=O)N3CCN(c4ccc(Cl)c(Cl)c4)CC3)cc2s1)c1ccc(NCCc2ccccc2)c([N+](=O)[O-])c1 | 101%
O=C(/C=C\c1ccc(Cl)c(Cl)c1)c1ccccc1 | 59.3% and 99.9%
CC(=O)Nc1ccc2c(c1)Cc1cc(F)ccc1-2 | 66.8%
O=C1C(Cl)=C(Nc2ccc(O)cc2)C(=O)N1Cc1ccc(Cl)cc1 | 32.8%
C(=N\OCCc1ccccc1)/c1ccccn1 | 99.3% and 85.5%
O=C(O)c1ccc(-c2nn(-c3ccc(C(=O)O)cc3)cc2/C=N/Nc2c(F)c(F)cc(F)c2F)cc1 | 96.5%
CCN(CC)CC(O)CNc1c2ccc([N+](=O)[O-])cc2nc2cc(OC)c(OC)cc12 (stereo unspecified) | -17.5% (active)
O=C1/C(=C/c2ccc(F)cc2)COc2ccc(O)cc21 | 19.1%
COCCCNC1=C(C#N)C(=O)NC(c2cccs2)S1 (stereo unspecified) | 145%
Nc1ccn([C@@H]2O[C@H](COP(=O)(O)O[C@@H]3C[C@H](n4cc(F)c(=O)[nH]c4=O)O[C@@H]3COP(=O)(O)O[C@@H]3C[C@H](n4cc(F)c(=O)[nH]c4=O)O[C@@H]3COP(=O)(O)O[C@@H]3C[C@H](n4cc(F)c(=O)[nH]c4=O)O[C@@H]3COP(=O)(O)O[C@@H]3C[C@H](n4cc(F)c(=O)[nH]c4=O)O[C@@H]3COP(=O)(O)O[C@@H]3C[C@H](n4cc(F)c(=O)[nH]c4=O)O[C@@H]3COP(=O)(O)O[C@@H]3C[C@H](n4cc(F)c(=O)[nH]c4=O)O[C@@H]3COP(=O)(O)O[C@@H]3C[C@H](n4cc(F)c(=O)[nH]c4=O)O[C@@H]3COP(=O)(O)O[C@@H]3C[C@H](n4cc(F)c(=O)[nH]c4=O)O[C@@H]3COP(=O)(O)O[C@@H]3C[C@H](n4cc(F)c(=O)[nH]c4=O)O[C@@H]3COP(=O)(O)O[C@@H]3C[C@H](n4cc(F)c(=O)[nH]c4=O)O[C@@H]3COP(=O)(O)OCCOCCOCCOCCOCCOCCO)[C@H](O)C2O)c(=O)n1 (stereo partly specified) | 38.3%
CC(=O)OC1C=CC(OC(C)=O)O1 (stereo unspecified) | 102%
O=C1C(=O)N(CCCCn2cc(CO)nn2)c2ccccc21 | 91.9%
CCOC(=O)CSc1nnc(-c2cc3c([nH]c4ccccc43)c(-c3cccc(O)c3)n2)n1-c1ccc(C)cc1 | 45.3%
